# Reference: PubChem BioAssay (NCATS)
# Inconclusive results are not listed. A call without a number means that no potency is given here. Calls of active or inactive are those of the source. Calls follow the shape of the dose curve; as a rule, active = well fitted curve in the direction sought with a large enough effect; inconclusive = small, poorly fitted or top-dose-only effect, or another doubt; inactive = no such curve, though single readings can be large; an effect the other way counts as inactive or inconclusive.
# Columns and labels:
# CRL-7250 = normal cell line; test: Cytotoxic Profiling of Annotated Libraries Using Quantitative High-Throughput Screening (AID 1296008); details: Five cell lines viability, CellTiter-Glo ATP luminescence, 48-72 h; max response: stronger effect = lower value; also: nearly all actives have a fitted effect of over 60% in size
# How it was run: (§1)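 Cells exposed to compounds for 48 or 72 hr at 37 degrees Celsius. Viability read as ATP-coupled luminescence with CellTiter-Glo after 10 min at room temperature.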
# HaCat = test: as above; details: Five cell lines viability, CellTiter-Glo ATP luminescence, 48-72 h; max response: stronger effect = lower value
# How it was run: as §1
# KB-3-1 = test: as above; details: Five cell lines viability, CellTiter-Glo ATP luminescence, 48-72 h; max response: stronger effect = lower value
# How it was run: as §1
# NIH3T3 = test: as above; details: Five cell lines viability, CellTiter-Glo ATP luminescence, 48-72 h; max response: stronger effect = lower value
# How it was run: as §1
# C33A = test: Primary qHTS to identify gynecologic anti-cancer compounds using libraries of approved drugs and bioactive compounds (AID 1345084); details: Gynecologic cancer cell panel viability, ATPlite luminescence, 48 h; series mostly up to 57.5 µM; also: nearly all actives have a fitted effect of over 55% in size
# How it was run: (§2)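 Cytotoxicity screen measuring ATP content by luciferase luminescence. Each compound is applied at five concentrations for 48 h at 37 C with 5% CO2.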
# CAOV3 = test: as above; details: Gynecologic cancer cell panel viability, ATPlite luminescence, 48 h; series mostly up to 57.5 µM
# How it was run: as §2
# CASKI = test: as above; details: Gynecologic cancer cell panel viability, ATPlite luminescence, 48 h; series mostly up to 57.5 µM
# How it was run: as §2
# Es-2 = test: as above; details: Gynecologic cancer cell panel viability, ATPlite luminescence, 48 h; series mostly up to 57.5 µM
# How it was run: as §2
# HeLa = test: as above; details: Gynecologic cancer cell panel viability, ATPlite luminescence, 48 h; series mostly up to 57.5 µM
# How it was run: as §2
# Hek293T = test: as above; details: Gynecologic cancer cell panel viability, ATPlite luminescence, 48 h, control line for the selectivity index; series mostly up to 57.5 µM
# How it was run: as §2
# JEG-3 = test: as above; details: Gynecologic cancer cell panel viability, ATPlite luminescence, 48 h; series mostly up to 57.5 µM
# How it was run: as §2
# PA-1 = test: as above; details: Gynecologic cancer cell panel viability, ATPlite luminescence, 48 h; series mostly up to 57.5 µM
# How it was run: as §2
# SKOV3 = test: as above; details: Gynecologic cancer cell panel viability, ATPlite luminescence, 48 h; series mostly up to 57.5 µM
# How it was run: as §2
# OV90 = test: as above; details: Gynecologic cancer cell panel viability, ATPlite luminescence, 48 h; series mostly up to 57.5 µM
# How it was run: as §2
# Potency is read from the fitted curve at half-maximal effect.
structure (smiles),measurement,setting,value
CCC(CC)(NC(=O)C(C)C)C(=O)N[C@@H](CCCN=C(N)N)C(=O)NC1(C(=O)NC(c2ccc(F)cc2)c2ccc(F)cc2)CCCC1,max response,CRL-7250,2.72% (inactive)
same,max response,HaCat,-3.8% (inactive)
same,max response,KB-3-1,7.28% (inactive)
same,max response,NIH3T3,-2.32% (inactive)
same,Potency,C33A,inactive
same,Potency,CAOV3,inactive
same,Potency,CASKI,inactive
same,Potency,Es-2,inactive
same,Potency,HeLa,inactive
same,Potency,Hek293T,inactive
same,Potency,JEG-3,inactive
same,Potency,PA-1,inactive
same,Potency,SKOV3,inactive
O=C(O)CCc1nccc2c1[nH]c1ccccc12,max response,CRL-7250,-19.9% (inactive)
same,max response,HaCat,3.67% (inactive)
same,outcome,KB-3-1,inactive
same,max response,NIH3T3,-2.87% (inactive)
same,Potency,C33A,inactive
same,Potency,CAOV3,inactive
same,Potency,CASKI,inactive
same,Potency,Es-2,inactive
same,Potency,HeLa,inactive
same,Potency,Hek293T,inactive
same,Potency,JEG-3,inactive
same,Potency,OV90,inactive
same,Potency,SKOV3,inactive
C=C(C)C(=O)O[C@H]1[C@H]2C(=C)C(=O)O[C@@H]2/C=C(\CO)CC/C=C(/C=O)[C@@H]1O,max response,CRL-7250,-17.3% (inactive)
same,max response,HaCat,-13.6% (inactive)
same,outcome,KB-3-1,inactive
same,max response,NIH3T3,-6.9% (inactive)
same,Potency,C33A,inactive
same,Potency,CAOV3,inactive
same,Potency,CASKI,inactive
same,Potency,Es-2,inactive
same,Potency,HeLa,inactive
same,Potency,Hek293T,inactive
same,Potency,JEG-3,inactive
same,Potency,OV90,inactive
same,Potency,PA-1,inactive
same,Potency,SKOV3,inactive
C[C@@H]1O[C@@H](O[C@H]2[C@H](OC(=O)[C@]34CCC(C)(C)C[C@H]3C3=CCC5[C@@]6(C)C[C@H](O)[C@H](O[C@@H]7O[C@H](C(=O)O)[C@@H](O)[C@H](O)[C@H]7O)[C@@](C)(CO)C6[C@H](O)C[C@@]5(C)[C@]3(C)C[C@H]4O)O[C@@H](CO)[C@@H]2O)[C@H](O)[C@H](O)[C@H]1O[C@@H]1OC[C@@H](O)[C@H](O[C@H]2OC[C@](O)(CO)[C@H]2O)[C@H]1O (stereo partly specified),outcome,CRL-7250,inactive
same,max response,HaCat,-2% (inactive)
same,max response,KB-3-1,-0.0365% (inactive)
same,max response,NIH3T3,-0.318% (inactive)
same,"activity change, negative = cytotoxicity",C33A,-18.2% [at 6.55 µM] (inactive)
same,"activity change, negative = cytotoxicity",CAOV3,-15.4% [at 6.55 µM] (inactive)
same,"activity change, negative = cytotoxicity",CASKI,-0.268% [at 6.55 µM] (inactive)
same,"activity change, negative = cytotoxicity",HeLa,-1.36% [at 6.55 µM] (inactive)
same,"activity change, negative = cytotoxicity",Hek293T,-4.09% [at 6.55 µM] (inactive)
same,"activity change, negative = cytotoxicity",JEG-3,-17.4% [at 6.55 µM] (inactive)
same,"activity change, negative = cytotoxicity",OV90,-4.96% [at 6.55 µM] (inactive)
same,"activity change, negative = cytotoxicity",SKOV3,-5.43% [at 6.55 µM] (inactive)
O=C(N[C@H](Cc1cscn1)C(=O)N[C@@H](CC1CCCCC1)[C@@H](O)[C@@H](O)C1CC1)c1nc2ccccc2[nH]1,max response,CRL-7250,0.844% (inactive)
same,max response,HaCat,-14.3% (inactive)
same,max response,KB-3-1,-12.2% (inactive)
same,max response,NIH3T3,-17.1% (inactive)
same,Potency,C33A,inactive
same,Potency,CAOV3,inactive
same,Potency,CASKI,inactive
same,Potency,Es-2,inactive
same,Potency,HeLa,inactive
same,Potency,Hek293T,inactive
same,Potency,JEG-3,inactive
same,Potency,OV90,inactive
same,Potency,PA-1,inactive
same,Potency,SKOV3,inactive
C/C(=C\Cc1c(O)c(Cl)c(C)c(C=O)c1O)CC/C=C(\C)[C@H]1CC(=O)C(C)(C)O1,max response,CRL-7250,-27.3% (inactive)
same,max response,HaCat,-8.07% (inactive)
same,max response,KB-3-1,-27.9% (inactive)
same,max response,NIH3T3,-17.5% (inactive)
same,Potency,C33A,inactive
same,Potency,CAOV3,inactive
same,Potency,CASKI,inactive
same,Potency,Hek293T,inactive
same,Potency,OV90,inactive
same,Potency,SKOV3,inactive
O=C1COc2nccc(-c3ccccc3F)c2CN1Cc1cc(C(F)(F)F)cc(C(F)(F)F)c1,outcome,CRL-7250,inactive
same,max response,HaCat,-0.797% (inactive)
same,max response,KB-3-1,-2.61% (inactive)
same,max response,NIH3T3,-11.4% (inactive)
same,Potency,C33A,inactive
same,Potency,CAOV3,inactive
same,Potency,CASKI,inactive
same,Potency,Es-2,inactive
same,Potency,HeLa,inactive
same,Potency,Hek293T,inactive
same,Potency,JEG-3,inactive
same,Potency,OV90,inactive
same,Potency,PA-1,inactive
same,Potency,SKOV3,inactive
CC(O)(C(=O)C1CC1(CO)COC1OC(CO)C(O)C(O)C1O)C1C(O)CC2C3CC=C4CC(O)CC(O)C4(C)C3C(O)CC21C (stereo unspecified),Potency,CRL-7250,432 nM (active)
same,Potency,HaCat,1.72 µM (active)
same,Potency,KB-3-1,769 nM (active)
same,max response,NIH3T3,0.504% (inactive)
same,Potency,C33A,562 nM (active)
same,Potency,CAOV3,1.78 µM (active)
same,Potency,Es-2,891 nM (active)
same,Potency,HeLa,1.41 µM (active)
same,Potency,Hek293T,1.41 µM (active)
same,Potency,OV90,4.47 µM (active)
same,Potency,PA-1,1.78 µM (active)
C[C@@H]1O[C@@H](O[C@H]2[C@@H](OC(=O)[C@]34CCC(C)(C)CC3C3=CCC5[C@@]6(C)C[C@H](O)[C@H](O[C@@H]7O[C@H](CO)[C@@H](O)[C@H](O)[C@H]7O[C@@H]7OC[C@@H](O)[C@H](O)[C@H]7O)[C@@](C)(C(=O)O)C6CC[C@@]5(C)[C@]3(C)CC4)OC[C@H](O)[C@@H]2O)[C@H](O)[C@H](O)[C@H]1O[C@@H]1OC[C@@H](O)[C@H](O)[C@H]1O (stereo partly specified),max response,CRL-7250,4.52% (inactive)
same,max response,HaCat,-2.16% (inactive)
same,Potency,KB-3-1,2450 nM (active)
same,max response,NIH3T3,1.11% (inactive)
same,"activity change, negative = cytotoxicity",C33A,-27.4% [at 6.55 µM] (inactive)
same,"activity change, negative = cytotoxicity",CAOV3,2.23% [at 6.55 µM] (inactive)
same,"activity change, negative = cytotoxicity",CASKI,-11.2% [at 6.55 µM] (inactive)
same,"activity change, negative = cytotoxicity",Es-2,4.6% [at 6.55 µM] (inactive)
same,"activity change, negative = cytotoxicity",HeLa,-12.9% [at 6.55 µM] (inactive)
same,"activity change, negative = cytotoxicity",Hek293T,-3.38% [at 6.55 µM] (inactive)
same,"activity change, negative = cytotoxicity",PA-1,-26.7% [at 6.55 µM] (inactive)
same,"activity change, negative = cytotoxicity",SKOV3,-18.3% [at 6.55 µM] (inactive)
Cc1c(C2=CCN(C(=O)N(C)C(C)C)CC2)nnn1-c1cccnc1F,max response,CRL-7250,-2.94% (inactive)
same,max response,HaCat,3% (inactive)
same,max response,KB-3-1,7.23% (inactive)
same,max response,NIH3T3,-3.1% (inactive)
same,Potency,C33A,inactive
same,Potency,CAOV3,inactive
same,Potency,CASKI,inactive
same,Potency,Es-2,inactive
same,Potency,Hek293T,inactive
same,Potency,JEG-3,inactive
same,Potency,OV90,inactive
same,Potency,PA-1,inactive
same,Potency,SKOV3,inactive
